# Laboratory results published in PubChem BioAssay (Tox21).
# A number with no mark means an inactive call. Records with an inconclusive call do not appear. Entries that show only a call come without a potency. The source made the active and inactive calls. The call rests on the fitted dose curve; in most records, active means well fitted curve in the direction sought with a large enough effect in the repeat runs; inconclusive means weak or mixed curves; inactive means no such curve, though single readings can be large; an effect the other way counts as inactive or inconclusive.
# What was measured:
# [1] = Human pregnane X receptor (PXR) small molecule agonists, qHTS cell viability counter screen (AID 1346977); further: nearly all actives have a fitted effect of over 50% in size
# Summary of the method: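 PXR-Luc HepG2 cells (2,000/well, 5% charcoal-stripped FBS) preincubated 5 hr, then exposed to compounds 24 hr at 37 C. Viability read in the same wells by CellTiter-Fluor fluorescence, reagent added at 23 hr, 1 hr incubation.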
# [2] = Caspase-3/7 induction in HepG2 cells by small molecules, qHTS assay (AID 1346978); further: nearly all actives have a fitted effect of over 15% in size
# Summary of the method: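 Wild-type HepG2 cells (2,000/well) were settled 5 h at 37 C, 5% CO2, then exposed to compounds in DMSO for 17 h. Caspase-3/7 activity was read by luminescence 30 min after adding Caspase-Glo 3/7 reagent at room temperature.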
# [3] = Caspase-3/7 induction in CHO-K1 cells by small molecules, qHTS cell viability counter screen (AID 1346979); further: nearly all actives have a fitted effect of over 35% in size
# Summary of the method: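 Wild-type CHO-K1 cells (1,500/well) treated with compound after 5 h plating; after 16 h at 37C, viability read as CellTiter-Fluor fluorescence following 1 h reagent incubation, in the same wells as the caspase read.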
# [4] = Caspase-3/7 induction in CHO-K1 cells by small molecules, qHTS assay (AID 1346980); further: nearly all actives have a fitted effect of over 15% in size
# Summary of the method: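 Wild-type cells were seeded at 1,500 per well and settled 5 hr at 37 C, 5% CO2, then exposed to DMSO-dissolved compounds for 17 hr. Caspase-Glo 3/7 reagent was added, and luminescence was read after 30min at room temperature.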
# [5] = Caspase-3/7 induction in HepG2 cells by small molecules, qHTS cell viability counter screen (AID 1346981); further: series mostly up to about 92 µM; nearly all actives have a fitted effect of over 30% in size
# Summary of the method: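 CellTiter-Fluor fluorescence measured viability in the same wells used for Caspase-Glo 3/7. HepG2 (wild type) at 2,000 cells/well were pre-incubated 5 hr, dosed, and given reagent at 16 hr, with 1 hr further at 37C.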
# [6] = molecular target: Nuclear receptor subfamily 1 group I member 2 (Rattus norvegicus) (UniProt Q9R1A7); test: Rat pregnane X receptor (rPXR) activation by small molecules, qHTS assay (AID 1346983); settings: rPXR luciferase reporter cells, One-Glo luminescence, 24 h; stronger effect = higher value; further: nearly all actives have a fitted effect of over 20% in size
# Summary of the method: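 Cell-based rPXR luciferase reporter assay, 2,000 cells per well, rested 5hr at 37 C before compound addition in DMSO, then 24 hr at 37 C. One-Glo reagent was added and luminescence read after 30 min at room temperature.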
# [7] = molecular target: Nuclear receptor subfamily 1 group I member 2 (Homo sapiens) (UniProt O75469); test: CYP3A4 induction through human pregnane X receptor (PXR) by small molecules, qHTS assay (AID 1346984); further: nearly all actives have a fitted effect of over 40% in size; further: potency means the concentration at half of the fitted maximal effect
# Summary of the method: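 Read-out is luminescence after One-Glo addition, following a 3 hr, 37C incubation with Luciferin-IPA CYP3A4 substrate (3uM final). Before that, compounds were on DPX-2 cells (HepG2 co-transfected with PXR element plus CYP3A4-promoter luciferase) for 24 hr at 37C.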
# [8] = molecular target: Nuclear receptor subfamily 1 group I member 2 (Homo sapiens) (UniProt O75469); test: Human pregnane X receptor (PXR) activation by small molecules, qHTS assay (AID 1346985); further: nearly all actives have a fitted effect of over 40% in size; further: potency means the concentration at half of the fitted maximal effect
# Summary of the method: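 DPX-2 cells (HepG2 co-transfected with a PXR response element and a CYP3A4-promoter luciferase construct) were seeded at 2,000 per well, rested 5 hr at 37C, then exposed to DMSO-dissolved compounds for 24 hr. Activation was read as luciferase luminescence.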
# [9] = molecular target: Cytochrome P450 2D6 (Homo sapiens) (UniProt P10635); test: Cytochrome P450 Family 2 Subfamily D Member 6 (CYP2D6) small molecule antagonists: luciferase reporter qHTS assay (AID 1671196); further: nearly all actives have a fitted effect of over 50% in size; further: potency means the concentration at half of the fitted maximal effect; on activity change, negative = inhibition: series mostly up to about 120 µM
# Summary of the method: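 CYP2D6 activity was followed as luminescence from its luciferin product after a 1 h NADPH-driven reaction at room temperature. Enzyme-substrate mix and compound were pre-incubated for 10 min, and the signal was read 20 min after adding detection reagent.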
# [10] = molecular target: Cytochrome P450 2C19 (Homo sapiens) (UniProt P33261); test: Cytochrome P450 Family 2 Subfamily C Member 19 (CYP2C19) small molecule antagonists: luciferase reporter qHTS assay (AID 1671197); further: nearly all actives have a fitted effect of over 65% in size; further: potency means the concentration at half of the fitted maximal effect; on activity change, negative = inhibition: series mostly up to about 120 µM
# Summary of the method: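 CYP2C19 P450-Glo, 1536-well qHTS. Cpd + enzyme/proluciferin substrate 10 min RT; + NADPH regen, 37C 1 h; stop with luciferin detection reagent, 20 min RT, luminescence (RLU). Pos ctrl ketoconazole.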
# [11] = molecular target: Cytochrome P450 2C9 (Homo sapiens) (UniProt P11712); test: Cytochrome P450 Family 2 Subfamily C Member 9 (CYP2C9) small molecule antagonists: luciferase reporter qHTS assay (AID 1671198); further: nearly all actives have a fitted effect of over 50% in size; further: potency means the concentration at half of the fitted maximal effect; on activity change, negative = inhibition: series mostly up to about 120 µM
# Summary of the method: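 CYP2C9 activity was measured with a P450-Glo proluciferin substrate. Enzyme–substrate mix was held with compound for 10 min at room temperature, then NADPH regeneration solution was added for 1 h at 37C. Luciferin product was read as luminescence.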
# [12] = molecular target: Cytochrome P450 1A2 (Homo sapiens) (UniProt P05177); test: Cytochrome P450 Family 1 Subfamily A Member 2 (CYP1A2) small molecule antagonists: luciferase reporter qHTS assay (AID 1671199); further: nearly all actives have a fitted effect of over 50% in size; further: potency means the concentration at half of the fitted maximal effect; on activity change, negative = inhibition: series mostly up to about 120 µM
# Summary of the method: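 Luminescence from luciferin formed by CYP1A2 from a proluciferin substrate, read 20 min after detection reagent. Compound was pre-incubated 10 min with enzyme-substrate, and reaction started with NADPH regeneration solution for 1 h at room temperature; furafylline control.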
# [13] = molecular target: Voltage-gated inwardly rectifying potassium channel KCNH2 (Homo sapiens) (UniProt Q12809); test: Human Ether-a-go-go-Related Gene (hERG) channel small molecule antagonists: fluorescence cell-based qHTS assay (AID 1671200)
# Summary of the method: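 hERG-U2OS cells plated overnight at 37 C, loaded with FluxOR II dye 1 h at RT in dark; after 10 min, thallium stimulus added. Fluorescence (480/540 nm) read kinetically for 2 min at 1 s intervals.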
# [14] = molecular target: Cytochrome P450 3A4 (Homo sapiens) (UniProt P08684); test: Cytochrome P450 Family 3 Subfamily A Member 4 (CYP3A4) small molecule antagonists: luciferase reporter qHTS assay (AID 1671201)
# Summary of the method: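 P450-Glo CYP3A4 luminescent assay: compounds preincubated 10 min at room temperature with enzyme and proluciferin substrate, NADPH regeneration added, 1 h room-temperature reaction, stopped with luciferin detection reagent; luminescence read after 20 min. Ketoconazole positive control.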
# [15] = molecular target: Nuclear receptor subfamily 1 group I member 2 (Homo sapiens) (UniProt O75469); test: Human pregnane X receptor (PXR) small molecule agonists, qHTS assay (AID 1346982); further: nearly all actives have a fitted effect of over 35% in size; further: potency means the concentration at half of the fitted maximal effect
# Summary of the method: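 Agonist mode: luminescence from ONE-Glo after 24 h compound exposure at 37C in HepG2 cells carrying hPXR-responsive CYP3A4 luciferase, plated in charcoal-stripped serum medium 5 h beforehand.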
# Chain of Cytochrome P450 3A4 (Homo sapiens) (P08684 whole entry, looked up): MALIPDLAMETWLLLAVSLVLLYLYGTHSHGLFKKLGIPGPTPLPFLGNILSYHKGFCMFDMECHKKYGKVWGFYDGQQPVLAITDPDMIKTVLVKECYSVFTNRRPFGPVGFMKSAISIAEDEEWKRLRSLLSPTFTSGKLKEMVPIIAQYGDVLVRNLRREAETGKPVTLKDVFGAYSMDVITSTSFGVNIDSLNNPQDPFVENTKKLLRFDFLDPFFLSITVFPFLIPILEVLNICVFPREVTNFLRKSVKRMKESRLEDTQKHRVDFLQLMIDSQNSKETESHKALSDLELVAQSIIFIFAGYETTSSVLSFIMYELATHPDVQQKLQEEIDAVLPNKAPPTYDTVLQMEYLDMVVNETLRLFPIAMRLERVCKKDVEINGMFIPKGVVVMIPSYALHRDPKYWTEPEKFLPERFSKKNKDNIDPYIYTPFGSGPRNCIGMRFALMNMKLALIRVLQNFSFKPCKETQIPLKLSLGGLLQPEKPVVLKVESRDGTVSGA
# Chain of Cytochrome P450 2C19 (Homo sapiens) (P33261 whole entry, looked up): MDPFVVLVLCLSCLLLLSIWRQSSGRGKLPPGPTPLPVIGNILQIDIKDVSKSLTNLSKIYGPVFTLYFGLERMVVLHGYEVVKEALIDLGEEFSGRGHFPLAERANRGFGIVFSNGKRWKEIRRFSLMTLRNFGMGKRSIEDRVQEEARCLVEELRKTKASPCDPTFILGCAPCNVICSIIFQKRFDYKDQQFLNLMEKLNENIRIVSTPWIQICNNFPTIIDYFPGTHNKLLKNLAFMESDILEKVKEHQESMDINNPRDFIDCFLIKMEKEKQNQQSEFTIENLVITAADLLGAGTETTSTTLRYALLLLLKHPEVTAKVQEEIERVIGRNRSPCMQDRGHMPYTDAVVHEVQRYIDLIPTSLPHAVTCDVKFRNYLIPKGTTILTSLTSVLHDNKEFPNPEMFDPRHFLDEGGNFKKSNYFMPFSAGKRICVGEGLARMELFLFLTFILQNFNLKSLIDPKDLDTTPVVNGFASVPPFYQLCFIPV
# Chain of Cytochrome P450 1A2 (Homo sapiens) (P05177 whole entry, looked up): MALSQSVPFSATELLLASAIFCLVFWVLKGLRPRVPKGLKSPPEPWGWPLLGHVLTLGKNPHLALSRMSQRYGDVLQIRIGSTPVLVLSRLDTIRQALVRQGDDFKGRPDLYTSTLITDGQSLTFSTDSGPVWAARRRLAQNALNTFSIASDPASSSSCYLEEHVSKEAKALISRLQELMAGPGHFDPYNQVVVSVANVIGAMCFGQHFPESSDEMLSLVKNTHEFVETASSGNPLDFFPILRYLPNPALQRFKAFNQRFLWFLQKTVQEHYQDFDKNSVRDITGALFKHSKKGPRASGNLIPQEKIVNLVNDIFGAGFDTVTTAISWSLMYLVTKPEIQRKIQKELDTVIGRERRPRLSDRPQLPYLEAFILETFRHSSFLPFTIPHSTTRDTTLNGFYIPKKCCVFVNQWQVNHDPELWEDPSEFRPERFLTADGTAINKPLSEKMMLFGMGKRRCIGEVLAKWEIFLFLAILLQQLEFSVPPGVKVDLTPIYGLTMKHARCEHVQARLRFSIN
# Chain of Nuclear receptor subfamily 1 group I member 2 (Homo sapiens) (O75469 whole entry, looked up): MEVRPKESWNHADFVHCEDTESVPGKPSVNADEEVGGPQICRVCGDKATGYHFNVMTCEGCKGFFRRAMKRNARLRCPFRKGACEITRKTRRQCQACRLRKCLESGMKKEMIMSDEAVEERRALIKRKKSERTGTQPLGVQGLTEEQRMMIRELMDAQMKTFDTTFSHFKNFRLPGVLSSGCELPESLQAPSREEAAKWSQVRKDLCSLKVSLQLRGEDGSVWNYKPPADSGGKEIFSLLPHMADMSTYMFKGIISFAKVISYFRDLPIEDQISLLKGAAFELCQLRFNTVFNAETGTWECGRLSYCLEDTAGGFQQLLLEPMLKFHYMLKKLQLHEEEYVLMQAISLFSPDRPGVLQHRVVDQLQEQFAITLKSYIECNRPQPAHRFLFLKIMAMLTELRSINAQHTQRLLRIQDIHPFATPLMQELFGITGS
# Chain of Voltage-gated inwardly rectifying potassium channel KCNH2 (Homo sapiens) (Q12809 whole entry, looked up): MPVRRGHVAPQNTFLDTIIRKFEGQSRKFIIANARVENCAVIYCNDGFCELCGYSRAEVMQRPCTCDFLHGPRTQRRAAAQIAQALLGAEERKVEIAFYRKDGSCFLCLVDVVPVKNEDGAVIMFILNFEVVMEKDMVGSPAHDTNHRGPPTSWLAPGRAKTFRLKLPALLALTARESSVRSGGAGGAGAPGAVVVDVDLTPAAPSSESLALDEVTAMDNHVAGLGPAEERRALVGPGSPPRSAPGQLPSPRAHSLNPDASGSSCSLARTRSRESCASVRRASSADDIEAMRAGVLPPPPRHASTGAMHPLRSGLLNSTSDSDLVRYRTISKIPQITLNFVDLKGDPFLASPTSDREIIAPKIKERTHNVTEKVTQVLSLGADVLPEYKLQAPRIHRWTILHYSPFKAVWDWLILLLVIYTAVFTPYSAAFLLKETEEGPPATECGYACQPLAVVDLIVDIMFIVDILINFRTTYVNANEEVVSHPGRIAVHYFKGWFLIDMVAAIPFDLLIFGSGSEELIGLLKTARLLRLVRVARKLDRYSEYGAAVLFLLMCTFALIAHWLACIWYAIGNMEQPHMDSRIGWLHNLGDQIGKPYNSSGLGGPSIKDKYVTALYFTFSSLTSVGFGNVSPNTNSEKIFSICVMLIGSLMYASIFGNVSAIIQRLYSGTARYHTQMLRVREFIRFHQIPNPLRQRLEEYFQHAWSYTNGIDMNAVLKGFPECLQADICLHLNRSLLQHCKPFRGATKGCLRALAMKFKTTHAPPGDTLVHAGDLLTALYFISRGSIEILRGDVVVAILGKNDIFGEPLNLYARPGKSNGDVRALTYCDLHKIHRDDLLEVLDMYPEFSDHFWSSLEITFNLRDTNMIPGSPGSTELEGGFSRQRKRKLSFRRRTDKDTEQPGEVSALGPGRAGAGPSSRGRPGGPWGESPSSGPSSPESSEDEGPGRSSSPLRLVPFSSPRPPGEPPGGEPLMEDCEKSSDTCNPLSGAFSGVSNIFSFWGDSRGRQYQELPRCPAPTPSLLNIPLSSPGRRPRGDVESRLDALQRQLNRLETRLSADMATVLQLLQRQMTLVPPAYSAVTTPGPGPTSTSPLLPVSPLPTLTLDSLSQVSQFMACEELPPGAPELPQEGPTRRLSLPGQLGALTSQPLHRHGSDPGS
# Chain of Nuclear receptor subfamily 1 group I member 2 (Rattus norvegicus) (Q9R1A7 whole entry, looked up): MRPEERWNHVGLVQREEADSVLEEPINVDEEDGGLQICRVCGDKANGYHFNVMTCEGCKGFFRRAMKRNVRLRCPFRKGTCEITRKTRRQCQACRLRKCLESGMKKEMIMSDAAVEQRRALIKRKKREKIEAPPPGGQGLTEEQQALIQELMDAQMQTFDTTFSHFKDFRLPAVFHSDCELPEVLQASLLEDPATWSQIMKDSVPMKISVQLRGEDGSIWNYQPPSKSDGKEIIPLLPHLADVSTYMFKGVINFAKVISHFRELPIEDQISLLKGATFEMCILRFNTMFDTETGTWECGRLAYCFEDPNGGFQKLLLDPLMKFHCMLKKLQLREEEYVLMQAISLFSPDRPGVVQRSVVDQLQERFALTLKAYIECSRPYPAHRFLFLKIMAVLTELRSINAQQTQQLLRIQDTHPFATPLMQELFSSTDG
# Chain of Cytochrome P450 2D6 (Homo sapiens) (P10635 whole entry, looked up): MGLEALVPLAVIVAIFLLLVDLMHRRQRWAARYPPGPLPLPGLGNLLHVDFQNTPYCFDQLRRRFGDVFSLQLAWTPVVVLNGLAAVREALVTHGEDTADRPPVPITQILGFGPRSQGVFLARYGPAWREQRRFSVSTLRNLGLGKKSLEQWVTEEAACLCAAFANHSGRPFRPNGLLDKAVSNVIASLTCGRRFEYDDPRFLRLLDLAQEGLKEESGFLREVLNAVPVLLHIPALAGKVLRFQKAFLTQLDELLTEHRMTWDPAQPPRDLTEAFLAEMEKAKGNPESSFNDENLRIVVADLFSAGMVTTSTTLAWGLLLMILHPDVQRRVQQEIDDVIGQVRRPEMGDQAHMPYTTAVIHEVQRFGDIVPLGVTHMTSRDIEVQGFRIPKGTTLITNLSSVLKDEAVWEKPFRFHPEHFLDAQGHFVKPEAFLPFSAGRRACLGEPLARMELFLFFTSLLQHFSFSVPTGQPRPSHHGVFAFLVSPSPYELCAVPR
# Chain of Cytochrome P450 2C9 (Homo sapiens) (P11712 whole entry, looked up): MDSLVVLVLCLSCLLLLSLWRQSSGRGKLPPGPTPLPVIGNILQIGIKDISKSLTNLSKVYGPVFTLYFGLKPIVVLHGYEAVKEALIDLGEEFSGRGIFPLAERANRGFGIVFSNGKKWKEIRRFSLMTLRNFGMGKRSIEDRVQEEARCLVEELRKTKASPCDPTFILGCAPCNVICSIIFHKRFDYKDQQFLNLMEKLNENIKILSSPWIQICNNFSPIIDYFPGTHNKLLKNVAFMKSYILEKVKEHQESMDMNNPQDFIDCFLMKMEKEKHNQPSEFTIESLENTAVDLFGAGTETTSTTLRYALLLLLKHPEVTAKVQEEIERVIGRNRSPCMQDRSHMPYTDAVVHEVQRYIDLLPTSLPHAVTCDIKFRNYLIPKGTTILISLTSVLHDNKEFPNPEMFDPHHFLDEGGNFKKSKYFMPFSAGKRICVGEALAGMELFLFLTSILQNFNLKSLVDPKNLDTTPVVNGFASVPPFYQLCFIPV
compound,measurement,setting,value
O=C(CCN1CCN(CCO)CC1)N1c2ccccc2Sc2ccc(C(F)(F)F)cc21,Potency,[1],inactive
same,Potency,[2],inactive
same,Potency,[3],inactive
same,outcome,[4],inactive
same,Potency,[5],inactive
same,max activation,[6],-2.18%
same,Potency,[7],10 µM (active)
same,Potency,[8],15.8 µM (active)
same,Potency,[9],inactive
same,Potency,[10],inactive
same,Potency,[11],inactive
same,Potency,[12],inactive
same,Potency,[13],inactive
CCC(C)NC(N)=O (stereo unspecified),Potency,[1],inactive
same,Potency,[2],inactive
same,Potency,[3],inactive
same,outcome,[4],inactive
same,Potency,[5],inactive
same,Potency,[10],inactive
same,Potency,[11],inactive
same,Potency,[12],inactive
same,Potency,[13],inactive
same,Potency,[14],inactive
COC(=O)CCCCCCCC(=O)OC,Potency,[1],inactive
same,Potency,[2],inactive
same,Potency,[3],inactive
same,outcome,[4],inactive
same,Potency,[5],inactive
same,Potency,[15],inactive
same,Potency,[10],inactive
same,Potency,[11],inactive
same,Potency,[13],inactive
same,Potency,[14],inactive
Cc1[nH]cnc1-c1ccc(Cl)cc1,Potency,[1],inactive
same,Potency,[2],inactive
same,Potency,[3],inactive
same,outcome,[4],inactive
same,Potency,[5],inactive
same,Potency,[10],15.5 µM (active)
same,Potency,[11],15.5 µM (active)
same,Potency,[12],2.19 µM (active)
same,Potency,[13],inactive
CN(C)CCOCCO,Potency,[1],inactive
same,Potency,[2],inactive
same,Potency,[3],inactive
same,outcome,[4],inactive
same,Potency,[5],inactive
same,Potency,[9],inactive
same,Potency,[10],inactive
same,Potency,[11],inactive
same,Potency,[13],inactive
same,Potency,[14],inactive
CCCCCCCCCCl,Potency,[1],inactive
same,Potency,[2],inactive
same,Potency,[3],inactive
same,outcome,[4],inactive
same,Potency,[5],inactive
same,Potency,[9],40.3 µM (active)
same,Potency,[11],inactive
same,Potency,[13],inactive
same,Potency,[14],inactive
CC/C=C\CC1=C(C)CCC1=O,Potency,[1],inactive
same,Potency,[2],inactive
same,Potency,[3],inactive
same,outcome,[4],inactive
same,Potency,[5],inactive
same,Potency,[15],34.4 µM (active)
same,Potency,[10],63.3 µM (active)
same,Potency,[11],inactive
same,Potency,[13],inactive
same,Potency,[14],inactive
O=C(OCc1ccccc1)C(=O)OCc1ccccc1,Potency,[1],inactive
same,Potency,[2],inactive
same,Potency,[3],inactive
same,outcome,[4],inactive
same,Potency,[5],inactive
same,Potency,[15],inactive
same,Potency,[10],inactive
same,Potency,[11],inactive
same,Potency,[12],inactive
same,Potency,[13],inactive
same,Potency,[14],inactive
Oc1cn2c(n1)Nc1ccc(Cl)c(Cl)c1C2,"activity change, negative = cytotoxicity",[1],-3.42% [at 19 µM]
same,caspase activation,[2],0.135% [at 19 µM]
same,"activity change, negative = cytotoxicity",[3],-2.03% [at 19 µM]
same,caspase-3/7 activation,[4],-0.902% [at 19 µM]
same,"activity change, negative = cytotoxicity",[5],6.29% [at 19 µM]
same,max activation,[6],0.479%
same,Potency,[7],inactive
same,Potency,[8],inactive
same,"activity change, negative = inhibition",[10],3% [at 23.6 µM]
same,"activity change, negative = inhibition",[13],-1.03% [at 15.8 µM]
same,"activity change, negative = inhibition",[14],40.9% [at 23.6 µM]
NS(=O)(=O)c1ccc(NC(=O)CCC(=O)O)cc1,Potency,[1],inactive
same,Potency,[2],inactive
same,Potency,[3],inactive
same,outcome,[4],inactive
same,Potency,[5],inactive
same,max activation,[6],-2.26%
same,Potency,[7],inactive
same,Potency,[8],inactive
same,Potency,[10],inactive
same,Potency,[11],inactive
same,Potency,[12],inactive
same,Potency,[13],inactive
same,Potency,[14],inactive
